Test results: PubChem BioAssay (EPA / NIEHS)
Inconclusive results are not listed. Activity calls are given as the source filed them. How the source made its calls, unless noted: active means hit-call score of the fitted dose curve at least 0.9, where 1 is the maximum; inactive means score below 0.9.

Legend:
[1] = TOX21_p53_BLA_p2_viability: Viability Assessment in the Tox21 HCT-116 p53 Agonism Beta-lactamase Assay, Phase 2 (AID 2283591; active means hit-call score of the fitted dose curve at least 0.9, where 1 is the maximum;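 further: compound exposure lasted 16 h at 37 °C; actives lower the ATP signal meaning cytotoxicity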)
Method in brief: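 HCT116 p53-bla cells, 4000/well, dosed after 5 h plating (217-fold dilution of DMSO stocks) and incubated 16 h at 37C. Viability taken as cellular ATP by CellTiter-Glo luminescence after 30 min RT; signal loss marks cytotoxicity.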

[2] = target: Cellular tumor antigen p53 (Homo sapiens) (UniProt P04637); assay: TOX21_p53_BLA_p2_ratio: Tox21 HCT-116 p53 Agonism Beta-lactamase Assay, Ratio, Phase 2 (AID 2283592; active means hit-call score of the fitted dose curve at least 0.9, where 1 is the maximum)
Sequence of Cellular tumor antigen p53 (Homo sapiens) (P04637 whole entry, looked up): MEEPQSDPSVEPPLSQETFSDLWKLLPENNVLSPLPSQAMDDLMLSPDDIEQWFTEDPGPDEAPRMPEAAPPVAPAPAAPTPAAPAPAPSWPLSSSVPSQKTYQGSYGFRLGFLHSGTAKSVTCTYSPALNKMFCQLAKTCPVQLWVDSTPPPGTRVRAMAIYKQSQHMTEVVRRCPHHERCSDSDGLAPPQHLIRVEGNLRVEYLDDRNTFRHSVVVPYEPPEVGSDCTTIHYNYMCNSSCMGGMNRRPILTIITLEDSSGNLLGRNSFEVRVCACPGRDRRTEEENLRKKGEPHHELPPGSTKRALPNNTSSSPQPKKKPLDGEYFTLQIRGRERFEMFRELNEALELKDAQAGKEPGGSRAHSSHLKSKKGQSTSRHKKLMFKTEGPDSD
Method in brief: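 In this cell-based reporter format, HCT116 cells were dosed with chemicals delivered from DMSO by 217-fold dilution and incubated 16 h at 37C. Emission at 460 and 530 nm after 2 h CCF4-AM loading provided the ratio, fitted upward versus DMSO.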

[3] = TOX21_p53_BLA_p3_viability: Viability Assessment in the Tox21 HCT-116 p53 Agonism Beta-lactamase Assay, Phase 3 (AID 2283593; active means hit-call score of the fitted dose curve at least 0.9, where 1 is the maximum;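 further: cells exposed to compound for 16 h before reading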)
Method in brief: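 HCT116 cells, 4000/well, dosed 5 h after plating by pin transfer (217-fold dilution from DMSO stock) and incubated 16 h at 37C, 5% CO2. Viability read as ATP luminescence with CellTiter-Glo after 30 min at room temperature.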

[4] = TOX21_p53_BLA_p4_viability: Viability Assessment in the Tox21 HCT-116 p53 Agonism Beta-lactamase Assay, Phase 4 (AID 2283597; active means hit-call score of the fitted dose curve at least 0.9, where 1 is the maximum;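 further: hits lower the luminescence signal meaning cytotoxicity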)
Method in brief: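 We seeded HCT116 p53 reporter cells at 4000/well and waited 5 h. We then added compounds in DMSO at a 217-fold dilution and incubated for 16 h. Viability was read as CellTiter-Glo luminescence after 30 min at RT.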

[5] = TOX21_p53_BLA_p5_viability: Viability Assessment in the Tox21 HCT-116 p53 Agonism Beta-lactamase Assay, Phase 5 (AID 2283600; active means hit-call score of the fitted dose curve at least 0.9, where 1 is the maximum)
Method in brief: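 Compounds, pinned from DMSO at 217-fold dilution, were left on the cells for 16 h. The viability endpoint was ATP content measured by CellTiter-Glo luminescence, where falling signal reflects cytotoxicity.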

[6] = target: Cellular tumor antigen p53 (Homo sapiens) (UniProt P04637); assay: TOX21_p53_BLA_p4_ratio: Tox21 HCT-116 p53 Agonism Beta-lactamase Assay, Ratio, Phase 4 (AID 2283601; active means hit-call score of the fitted dose curve at least 0.9, where 1 is the maximum)
Method in brief: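 HCT-116 p53 beta-lactamase reporter cells (4000/well) preincubated 5 h, then compound (217-fold dilution of DMSO stock) for 16 h at 37C. CCF4-AM substrate added 2 h at room temperature; 460/530 nm emission ratio fitted upward versus DMSO.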

[7] = CCTE_Shafer_MEA_dev_firing_rate_mean: CCTE's Neural Network Formation Assay for Mean Firing Rate, Shafer Lab (AID 2284031)
Method in brief: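 Developing rat cortical networks on MEA plates undergo 12-day compound exposure. Firing frequency, averaged across active electrodes, is integrated as area under the curve over four recording days, referenced to DMSO.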

[8] = CCTE_Shafer_MEA_dev_per_burst_spike_percent: CCTE's Neural Network Formation Assay for Percent of Spikes in a Burst, Shafer Lab (AID 2284032)
Method in brief: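 Rat primary cortical neurons on 16-electrode MEA wells, dosed from plating day 0 for 12 days with renewal on DIV 5 and 9; spikes-in-bursts percentage averaged over bursting electrodes, collapsed as AUC across days 5, 7, 9, 12; loss direction versus DMSO.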

[9] = CCTE_Shafer_MEA_dev_active_electrodes_number: CCTE's Neural Network Formation Assay for Number of Active Electrodes, Shafer Lab (AID 2284040; active means hit-call score of the fitted dose curve at least 0.9, where 1 is the maximum)
Method in brief: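 Rat cortical primary cultures, 1.5 x 10^5 cells/well, PEI-coated MEA, laminin drop. Continuous exposure DIV 0–12; full media/compound change DIV 5, 9. Readout: electrodes with mean firing ≥5 spikes/min; AUC across days; loss vs DMSO.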

[10] = CCTE_Shafer_MEA_dev_burst_rate: CCTE's Neural Network Formation Assay for Burst Rate, Shafer Lab (AID 2284042)
Method in brief: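 Rat primary cortical cultures on PEI/laminin MEA; compound from plating, re-dosed at DIV 5, 9 media change. Single-electrode bursts/recording length, well mean of active electrodes; AUC over DIV 5–12 recordings; loss-of-signal vs DMSO.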

[11] = CCTE_Shafer_MEA_dev_bursting_electrodes_number: CCTE's Neural Network Formation Assay for Number of Bursting Electrodes, Shafer Lab (AID 2284043; active means hit-call score of the fitted dose curve at least 0.9, where 1 is the maximum)
Method in brief: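 Primary rat cortical neurons plated on 16-electrode MEA wells, exposed from day 0 with compound renewed at DIV 5 and 9. Electrodes bursting ≥1 burst per 2 min counted on days 5, 7, 9 and 12; trapezoidal AUC across days, fitted for loss versus DMSO.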

[12] = CCTE_Shafer_MEA_dev_burst_duration_mean: CCTE's Neural Network Formation Assay for Mean Burst Duration, Shafer Lab (AID 2284045)
Method in brief: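 Primary rat cortical neurons on 48-well 16-electrode MEA plates, exposed from day 0 with renewal at DIV 5 and 9; spontaneous activity recorded on days 5, 7, 9, 12. Well-mean burst duration across bursting electrodes, collapsed as trapezoidal AUC; DMSO baseline.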

[13] = CCTE_Shafer_MEA_dev_interburst_interval_mean: CCTE's Neural Network Formation Assay for Mean Interburst Interval, Shafer Lab (AID 2284046);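 further: well-mean interburst interval of bursting electrodes as AUC over four recording days; curve fitted for decrease in interburst interval relative to DMSO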
Method in brief: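 Rat cortical neurons, 1.5 x 10^5 cells/well, 48-well MEA; compound from day 0 through DIV 12, media and treatment renewed DIV 5/9. Recordings DIV 5, 7, 9, 12; well-mean interburst interval → trapezoidal AUC, loss direction vs DMSO.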

[14] = CCTE_Shafer_MEA_dev_inter_network_spike_interval_mean: CCTE's Neural Network Formation Assay for Mean Inter-network Spike Interval, Shafer Lab (AID 2284047)
Method in brief: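 Primary rat cortical neurons on PEI-coated 48-well MEAs (16 electrodes/well) were exposed from plating day 0 to DIV 12, with dosing renewed at DIV 5 and 9. Recordings at DIV 5, 7, 9, 12 were collapsed by trapezoidal AUC, loss-of-signal fit vs DMSO.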

[15] = CCTE_Shafer_MEA_dev_network_spike_number: CCTE's Neural Network Formation Assay for Number of Network Spikes, Shafer Lab (AID 2284048)
Method in brief: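 Primary rat cortical neurons on PEI/laminin 48-well MEA plates, dosed from plating day 0 for 12 days, renewed at DIV 5 and 9. Network spike counts recorded DIV 5, 7, 9, 12, collapsed as trapezoidal AUC; DMSO baseline.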

[16] = CCTE_Shafer_MEA_dev_network_spike_peak: CCTE's Neural Network Formation Assay for Mean Number of Electrodes in Network Spike, Shafer Lab (AID 2284049)
Method in brief: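 Network-spike peak electrode count from recordings on days 5, 7, 9 and 12 was combined as trapezoidal area under the curve. Rat cortical cultures were treated continuously from plating, with compound renewed at each feed (DIV 5, 9); fits versus DMSO.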

[17] = CCTE_Shafer_MEA_dev_spike_duration_mean: CCTE's Neural Network Formation Assay for Mean Spike Duration, Shafer Lab (AID 2284051);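 further: mean network spike duration pooled as area under curve over DIV 5 to 12 recordings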
Method in brief: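 Rat cortical primary cultures, 48-well MEA (16 electrodes/well); compound from plating, renewed DIV 5, 9. Network spike duration (AxIS adaptive detector) recorded DIV 5/7/9/12, combined as trapezoidal AUC; loss direction vs DMSO.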

Measured: outcome

COC(=O)[C@H]1[C@@H](OC(=O)c2ccccc2)C[C@@H]2CC[C@H]1N2C
inactive: all assays above
